NPC1 prom act – activates the NPC1 promoter; Huh7 NPC1 promoter luciferase reporter, 24 h; AID 485313; actives 2.4% (n = 320,000); Potency, µM (highest dose often 9.22 µM), most hits filed as activators; further: nearly all actives have a fitted effect of over 60% in size
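Luciferase expression driven by the NPC1 promoter was measured in stably transfected Huh7 cells after a 24 h compound incubation, using a luciferase reagent and a luminescence read.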
Rab9 prom act – activates the Rab9 promoter; Potency, µM (doses to about 9.22 µM), most hits filed as activators; Huh7 Rab9 promoter-luciferase reporter, luminescence, 24 h; actives 2.8% (n = 320,000); further: nearly all actives have a fitted effect of over 60% in size
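Luminescence read-out: Huh7 cells stably expressing Rab9-luciferase, treated 24 h with compound at 37 °C, then lysed with luciferase reagent for 10 min at ambient before reading.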
FLuc modulator – firefly luciferase modulation, counter-screen for miR-21 project. P08659. purified FLuc, Km substrates, luminescence inhibition. Potency, µM (highest dose often 57.5 µM), usual class: inhibitors. actives 6.9% (n = 360,000); further: nearly all actives have a fitted effect of over 55% in size
Target sequence (P08659 whole entry, looked up): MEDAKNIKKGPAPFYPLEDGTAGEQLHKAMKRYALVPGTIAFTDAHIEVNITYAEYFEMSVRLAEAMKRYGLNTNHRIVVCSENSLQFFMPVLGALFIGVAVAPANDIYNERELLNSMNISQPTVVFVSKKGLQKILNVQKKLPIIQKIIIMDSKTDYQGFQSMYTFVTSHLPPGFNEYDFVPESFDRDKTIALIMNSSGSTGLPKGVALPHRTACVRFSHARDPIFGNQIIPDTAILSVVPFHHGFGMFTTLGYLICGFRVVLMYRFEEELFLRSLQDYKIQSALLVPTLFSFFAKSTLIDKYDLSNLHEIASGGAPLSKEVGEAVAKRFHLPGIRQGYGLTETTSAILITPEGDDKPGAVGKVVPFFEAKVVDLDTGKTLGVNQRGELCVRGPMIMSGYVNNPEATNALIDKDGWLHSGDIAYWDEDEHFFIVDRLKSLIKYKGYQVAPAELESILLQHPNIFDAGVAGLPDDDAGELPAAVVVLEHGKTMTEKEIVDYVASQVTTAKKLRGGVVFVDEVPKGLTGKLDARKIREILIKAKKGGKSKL
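Biochemical qHTS of compounds, final roughly 60 µM downward over six points, against 10 nM purified firefly luciferase using Km concentrations of substrates (10 uM D-luciferin, 10 uM ATP) in Tris acetate pH 7.5 buffer; luminescence output.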
ELG1 repair inh – blocks ELG1-dependent DNA repair in HEK293T cells; actives 2.3% (n = 330,000); HEK293T ELG1-luciferase reporter, luminescence, 16 h; DNA damage induced by 5-fluorouridine; Potency, µM (highest dose often 46.1 µM), actives largely listed as inhibitors; AID 504467; further: nearly all actives have a fitted effect of over 55% in size
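HEK293T cells expressing luciferase-tagged ELG1 (2,000/well) received 5-Fluorouridine plus compound or DMSO for 16 hr at 37 °C. Luciferase was read by ONE-Glo luminescence after 30 min at room temperature.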
SMN2 splice enh – increases expression of the SMN2 splice variant | actives 2.8% (n = 210,000) | AID 1458 | Potency, µM (series often up to 46.1 µM), most hits filed as activators | HEK293 SMN2-luciferase splicing reporter, luminescence, 30-36 h; further: nearly all actives have a fitted effect of over 55% in size
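HEK293 cells carry an SMN2 minigene-luciferase reporter in which exon 7 inclusion puts luciferase in frame. Cells were seeded at 2000 cells/well, attached for 10-12 hours, then exposed to compounds for 30-36 hours at 37C before ONE-Glo luminescence.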
ELG1 genotoxic – inducers of genotoxicity in HEK293T ELG1-luciferase cells; HEK293T ELG1-luciferase reporter, luminescence, 16 h; AID 504466; actives 1.3% (n = 330,000); Potency, µM (series often up to 46 µM), actives largely listed as activators; further: nearly all actives have a fitted effect of over 60% in size
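HEK293T cells expressing luciferase-tagged ELG1 were treated with compound or DMSO for 16 hr at 37°C. Luciferase activity was then read after 30 min with ONE-Glo at room temperature; rising signal flags genetic stress.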
Large screens that a line does not name were inactive. Shown are actives, neighbours in structure and some others; about 9.4% of the full set was active somewhere. The call rests on the fitted dose curve; in most records, active means well fitted curve in the direction sought with a large enough effect; inconclusive means small, poorly fitted or top-dose-only effect, or another doubt; inactive means no such curve, though single readings can be large; an effect the other way counts as inactive or inconclusive.

CCCCOc1ccccc1C1CC(=O)Nc2ccc3ccccc3c21 (centres undefined)	none (no result: NPC1 prom act, Rab9 prom act, ELG1 repair inh, ELG1 genotoxic)
C/C(=N\Nc1ccc([N+](=O)[O-])cc1)c1ccco1	NPC1 prom act inconclusive, Rab9 prom act 3.5µM, FLuc modulator 7.6µM, ELG1 repair inh inconclusive, ELG1 genotoxic inconclusive (no result: SMN2 splice enh)
CCOC(=O)N1CCN(C(=O)c2cnn3c(C(F)(F)F)cc(-c4cccs4)nc23)CC1	ELG1 repair inh 6.5µM
Cc1ccc(NC(=O)/C(=C\c2cccs2)NC(=O)c2ccccc2)cc1	none
COc1ccc(-c2c(-c3ccc4c(c3)OCO4)noc2C)cn1	FLuc modulator 21.3µM, ELG1 repair inh inconclusive (no result: SMN2 splice enh)
O=C(CCN1C(=O)C2C3C=CC(C4CC34)C2C1=O)Nc1ccc(Cl)cc1O (centres undefined)	none (no result: SMN2 splice enh)
CCN1CCCC1CNC(=O)c1ccc2c(c1)NC(=O)/C(=C\c1ccc(C)cc1)S2 (centres undefined)	FLuc modulator 21.3µM, ELG1 genotoxic inconclusive (no result: SMN2 splice enh)
O=c1[nH]c2cc3c(cc2cc1CN(Cc1ccccc1)Cc1nnnn1Cc1ccco1)OCCO3	FLuc modulator inconclusive, ELG1 repair inh inconclusive
Cc1ccc(CNc2ccc3c(c2)nc(C)n3C)cc1	NPC1 prom act 0.562µM, Rab9 prom act 0.631µM, FLuc modulator 4.26µM, ELG1 repair inh inconclusive, ELG1 genotoxic 2.06µM (no result: SMN2 splice enh)
COc1ccc(NC(=O)CCc2nc3c(C)nn(-c4ccc(C)cc4)c3n(C)c2=O)c(OC)c1	none (no result: NPC1 prom act, Rab9 prom act, ELG1 repair inh, SMN2 splice enh, ELG1 genotoxic)
Cc1cc(/C=N/Nc2ncnc(N)c2[N+](=O)[O-])c(C)n1-c1ccccc1	NPC1 prom act inconclusive, FLuc modulator 0.076µM, ELG1 repair inh inconclusive, ELG1 genotoxic inconclusive (no result: SMN2 splice enh)
COc1ccc(C(=O)Nc2ccc(CN3CCOCC3)cc2)cc1Br	FLuc modulator 15µM (no result: SMN2 splice enh)
Cc1ccc(N=Nc2ccc(O)c3ncccc23)cc1C	FLuc modulator 11µM, ELG1 repair inh inconclusive (no result: SMN2 splice enh)
CCNC(=O)/C(C#N)=C/c1c(N2CCN(c3ccc(OC)cc3)CC2)nc2c(C)cccn2c1=O	ELG1 repair inh 23µM (no result: SMN2 splice enh)
Cc1cccc(OCC(=O)Nc2ccc3c(c2)nc(CCN2CCN(c4ccccn4)CC2)n3C)c1	ELG1 repair inh 15µM (no result: SMN2 splice enh)
COc1cc(C(=O)NC(=S)Nc2ccc3[nH]c(=O)[nH]c3c2)cc(OC)c1OC	none (no result: SMN2 splice enh)
CCSc1nnc(NC(=O)c2csc3c2CCC(C)C3)s1 (centres undefined)	none
Cc1cc2nc(-c3ccc(SCc4ccc(C(=O)O)cc4)nc3)[nH]c2cc1C	NPC1 prom act inconclusive, Rab9 prom act inconclusive, FLuc modulator 4.26µM, ELG1 repair inh inconclusive, ELG1 genotoxic inconclusive (no result: SMN2 splice enh)
COCCOC(=O)c1c(C)oc2ccc(OCc3ccccc3)cc12	ELG1 repair inh inconclusive
Cc1cc(=O)oc2cc(OCC(=O)N3CCN(C(=O)C4COc5ccccc5O4)CC3)c(Cl)cc12 (centres undefined)	ELG1 repair inh inconclusive (no result: SMN2 splice enh)
Cc1ccccc1Cn1ccc(NC(=O)CCSc2nc(-c3ccco3)cc(C(F)(F)F)n2)n1	ELG1 repair inh inconclusive, SMN2 splice enh inconclusive
O=C(Nc1cc2c(cc1Br)OCCO2)c1ccco1	FLuc modulator 24µM, ELG1 repair inh inconclusive, SMN2 splice enh 13µM, ELG1 genotoxic inconclusive
Cc1nnc(SCc2cccc3ccccc23)s1	NPC1 prom act inconclusive, Rab9 prom act inconclusive, FLuc modulator 23.9µM, ELG1 repair inh inconclusive, ELG1 genotoxic inconclusive (no result: SMN2 splice enh)
O=C(O)CCC(=O)c1ccc[nH]1	none (no result: NPC1 prom act, Rab9 prom act, FLuc modulator, ELG1 repair inh, ELG1 genotoxic)
CCN(CC)S(=O)(=O)c1ccc(N2CCCC2)c(NC(=O)c2nn(C)c(=O)c3ccccc23)c1	ELG1 repair inh 18µM (no result: SMN2 splice enh)
COc1ccc(OC)c(C2C(C(=O)N3CCCCC3)=C(C)Nc3nc4ccccc4n32)c1 (centres undefined)	none (no result: NPC1 prom act, Rab9 prom act, ELG1 repair inh, ELG1 genotoxic)
CCOc1ccccc1CNS(=O)(=O)c1ccc(-c2coc(C)n2)cc1	none (no result: NPC1 prom act, Rab9 prom act, ELG1 repair inh, SMN2 splice enh, ELG1 genotoxic)
O=C(Cn1c2ncccc2c(=O)n1-c1ccccc1)Nc1cccc(C(F)(F)F)c1	none (no result: NPC1 prom act, Rab9 prom act, ELG1 repair inh, SMN2 splice enh, ELG1 genotoxic)
Cn1c(N/N=C/c2ccccc2)nc2sc3c(c2c1=O)CCC3	FLuc modulator 15µM

Screening data deposited in PubChem BioAssay by National Center for Advancing Translational Sciences (NCATS).
